Screening results deposited in PubChem by National Center for Advancing Translational Sciences (NCATS).
HT1080 IDH1KD tx = qHTS for induction of synthetic lethality in tumor cells producing 2HG: qHTS for the HT-1080-IDH1KD cell line | HT-1080 IDH1 knockdown viability, ATP luminescence, 48 h | Potency, µM (highest dose often 46.1 µM), inactives show top-dose activity, negative = toxicity, hits mostly cytotoxic | actives 2% (n = 360,000) | AID 686971, 2013;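 note: potency is the fitted concentration of half-maximal effect; 0% = DMSO wells and -100% = cell-free medium wells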
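Assay cells: HT-1080 with IDH1 knockdown, 750 per well, RPMI/5% FBS. Exposure: 48 h at 37 °C following 2 h pre-incubation. Read: CellTiter-Glo luminescence; fitted concentration-response, curve class assigned.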
DT40 TDP1 CPT = qHTS for Inhibitors of human tyrosyl-DNA phosphodiesterase 1 (TDP1): qHTS in cells in presence of CPT | chicken DT40 Tdp1-/-;hTDP1 cells + 20 nM CPT, ATP luminescence, 48 h | Potency, µM (top dose mostly 46.2 µM), for inactives: top-dose activity change, negative = growth inhibition, hits mostly inhibitors | actives 12% (n = 420,000) | AID 686979, 2013; note: potency is the fitted concentration of half-maximal effect; nearly all actives have a fitted effect of over 55% in size
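Cell growth measured by CellTiter-Glo luminescence after a minimum 48 h, 37 C compound exposure with 20 nM CPT in Tdp1-knockout DT40 cells stably expressing hTDP1, seeded 400/well; qHTS titration format.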
IL-1B inflam inh = qHTS for Inhibitors of Inflammasome Signaling: IL-1-beta AlphaLISA Primary Screen; THP-1 LPS/ATP IL-1B secretion, AlphaLISA, 16 h; hits give low values; activity change, % at 57.5 µM; actives 4.7% (n = 360,000); AID 743279, 2014; in the data active = activity change below about -50%; inconclusive = mostly about -30% to -49%
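Secreted IL-1B measured by AlphaLISA bead assay after 16 h compound exposure of THP-1 cells; compounds (final up to 57.5 uM) added 1 h before LPS (250 ng/mL) and ATP (1.25 mM) stimulation; lower signal means less secretion.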
TDP1 cell noCPT = qHTS for Inhibitors of human tyrosyl-DNA phosphodiesterase 1 (TDP1): qHTS in cells in absence of CPT; DT40 Tdp1-/- hTDP1 cells, no CPT, ATP luminescence, 48 h; Potency, µM (top dose mostly 46.2 µM), inactives show at the highest dose activity change, negative = growth inhibition, usual class: inhibitors; actives 15% (n = 420,000); note: potency is the fitted concentration of half-maximal effect; nearly all actives have a fitted effect of over 55% in size
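Seeded 400 DT40-hTDP1 cells/well (vehicle DMSO, no 20 nM CPT); pinned compounds; ≥48 hr at 37 °C; CellTiter-Glo luminescence as viability measure.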
HT1080-NT tox = qHTS for induction of synthetic lethality in tumor cells producing 2HG: qHTS for the HT-1080-NT fibrosarcoma cell line | Potency, µM (top dose mostly 46.1 µM), for inactives: at the top dose activity, negative = less viability, usual class: cytotoxic | HT-1080-NT fibrosarcoma viability, CellTiter-Glo ATP luminescence, 48 h | actives 1.6% (n = 360,000) | AID 686970, 2013;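 note: NT is the 2HG producing partner of a matched IDH1 knockdown line; potency is the fitted concentration of half-maximal effect; 0% = DMSO-treated cells and -100% = media-only wells without cells; nearly all actives have a fitted effect of over 55% in size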
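Compounds were tested in concentration-response format on HT-1080-NT cells for 48 hours at 37 degrees C. Cell viability came from CellTiter-Glo luminescence; curves were classified by r2, response magnitude and activity.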
* marks the source's active call; other numbers are inactive results; u = inconclusive; x = no result shown. Compounds with a hit are over-represented: about 19% of the library has one in this group of screens. Unless noted, calls come from the whole dose curve; as a rule, active = well fitted curve in the direction sought with a large enough effect; inconclusive = small, poorly fitted or top-dose-only effect, or another doubt; inactive = no such curve, though single readings can be large; an effect the other way counts as inactive or inconclusive. Unless noted, % is set by controls: 0 for no effect and ±100 for the full control effect.

SMILES	HT1080 IDH1KD tx	DT40 TDP1 CPT	IL-1B inflam inh	TDP1 cell noCPT	HT1080-NT tox
CN1CCN(c2ccc(S(=O)(=O)N3CCCCC3)cc2NC(=O)Cc2ccc(Cl)cc2)CC1	6%	u	15	23µM*	-6%
CC1C(=O)N(Cc2cccc(F)c2)c2ccccc2N1C(=O)c1ccccc1 (stereo not given)	-14%	u	-14	15µM*	-26%
COc1ccc(C)cc1S(=O)(=O)N(CC(=O)N1CCCC1)c1ccc(C)cc1	7%	0%	-2	-21%	2%
COc1ccc(CNc2nc(=S)[nH]c3cc(OC)c(OC)cc23)cc1	0%	-29%	-6	u	10%
COc1cc2ccc(=O)oc2c(OC)c1OC	x	-5%	x	-12%	x
O=C(Nc1ccccc1C(F)(F)F)C1CCN(S(=O)(=O)c2ccccc2)CC1	x	26%	x	-18%	x
O=C(c1ccc(Cl)c(Cl)c1)N1CCC(=O)N([C@H](COCc2cccc(C(F)(F)F)c2)Cc2ccccc2)CC1	u	u	-12	u	u
CC[C@@](N)(C(=O)O)c1ccc(C(=O)O)cc1	x	-3%	x	-1%	x
Cc1ccc2c(c1)N(CC(=O)NCCCN1CCOCC1)C(=O)c1cccnc1O2	0%	1%	6	-12%	2%
CS(=O)(=O)N1CCC2(CC1)CN(C(c1ccccc1)c1ccccc1)C2	x	6%	x	-3%	x
O=C(Nc1ccc2oc(-c3cc(Br)ccc3Cl)nc2c1)c1ccc2ccccc2c1	x	16µM*	x	12µM*	x
COc1ccc(C)cc1N1CC(C(=O)Nc2cccc(C(=O)NC3CC3)c2)CC1=O (stereo not given)	11%	u	-2	-5%	1%
CCn1c(CCn2c3ccccc3c3ccccc32)n[nH]c1=S	u	15µM*	4	u	-19%
O=C(CSc1nnc(-c2ccco2)n1Cc1ccccc1)NCc1ccccc1	8%	-30%	-8	u	4%
CNC(=O)c1[nH]cnc1C(=O)N[C@@H](CCCCNC(=O)OC(C)(C)C)C(=O)OC(C)(C)C	2%	u	2	-12%	-1%
CN1CCC(N(C)C(=O)c2ccc(Cl)c(S(=O)(=O)N3CCc4ccccc43)c2)CC1	-24%	u	-50*	u	-25%
COc1ccc(C(=O)NCC2CCCN2S(=O)(=O)c2cccs2)cc1 (stereo not given)	-5%	3%	-18	-29%	-3%
O=C(NCc1cccs1)c1cccc2c(-c3ccc(F)c(F)c3)coc12	-18%	u	-28	u	-15%
Cc1ccc(S(=O)(=O)N(CC(=O)NCCSCc2ccco2)c2cc(C)ccc2C)cc1	-10%	16µM*	-24	u	-20%
COc1ccc(-c2noc(C3CCCN(C(=O)Nc4ccccc4F)C3)n2)cc1 (stereo not given)	-7%	u	1	23µM*	-15%
Cc1cc(C)nc(SCC(=O)c2ccc3c(c2)OCCO3)n1	0%	u	u	u	-3%
COc1cc(C(C)=O)ccc1OCC(O)Cn1nc(C)c(C(C)=O)c1C (stereo not given)	2%	13%	16	-32%	10%
CCCS(=O)(=O)N1CCN(CC2CC3C=CC2C3)CC1 (stereo not given)	9%	-8%	21	5.8µM*	3%
COC(=O)[C@@]12CCCCN1[C@H](c1ccc(-c3ccc(F)cc3)cc1)[C@@H]1C(=O)N(C)C(=O)[C@@H]12	-9%	21µM*	4	13µM*	-28%
O=C(NC(=S)Nc1ccccc1Br)C1CCCCC1	7%	18µM*	21	16µM*	0%
O=C(CSc1cn(CC(=O)N2CCOCC2)c2ccccc12)Nc1ccccc1F	x	-1%	x	-5%	x
